Where “and” joins values, the source holds several entries; their conditions need not be identical. Equal values may be shown once. The panel holds about 83,000 compounds, 20% with a hit somewhere; the sample as a whole holds those more often.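 Step 1: grow cells in 96-well plates. Step 2: add test compound at a single concentration. Step 3: incubate 48 h. Step 4: record percent growth.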 A number with no mark means an inactive call. Calls of active or inactive are those of the source. The calls were made as follows: active = growth percent below 10; inactive = the rest.

Holding throughout (test): NCI-60 one-dose screen, 48 h (100 = growth as untreated, 0 = no growth, -100 = all killed)
Details in all cases: 10 µM unless noted

In assay [1] the test system is NCI-H23 lung.
The subject of assay [2] is NCI-H226 lung.
Assay [3] deals with NCI-H322M lung.
In assay [4] the test system is HOP-62 NSCLC.
The test system of assay [5] is NCI-H460 lung.
The test system of assay [6] is NCI-H522 lung.
Assay [7] relates to A549/ATCC NSCLC.
Assay [8] concerns 786-0 renal.
In assay [9] the test system is COLO 205 colon.
The subject of assay [10] is DU-145 prostate.
The test system of assay [11] is K-562 leukemia.
Assay [12] relates to MALME-3M melanoma.
In assay [13] the test system is MDA-MB-231 breast.
The test system of assay [14] is RXF 393 renal.
Assay [15] deals with SF-268 CNS.
The subject of assay [16] is SF-295 CNS.
The test system of assay [17] is SF-539 CNS.
Assay [18] relates to UACC-257 melanoma.
In assay [19] the test system is M14 melanoma.
Assay [20] has as its system HOP-92 NSCLC.

Regarding `Oc1c(Cl)cc(Cl)c2cccnc12`, the growth in assay [1] was 64.6% and 49.1%; in assay [2], 81% and 71.6%; in assay [3], 63.2% and 72.1%; in [4] it was 49.7% and 71.2%; in [5] it was 24.7% and 27.4%; in assay [6] it was 65.2% and 71.8%. Besides, the growth was 30.6% in assay [7]; 69.1% and 74% in assay [8]; 99.9% and 85.2% in [9]; 85.5% and 71.2% in assay [10]; 24.4% and 29% in assay [11]; 74.1% and 91.3% in assay [12]. Moreover, the growth in assay [13] was 95.1% and 48.3%; in assay [14], 67.1%; in assay [15], 66.4% and 54%; in [16], 30.3% and 12.3%; in [17], 68.7% and 34.3%; in assay [18] it was 82.4%. In [19], the growth is 63.7% and 53%.

Consider `CCOc1ccc(-c2nc3ccc(-c4nc5ccc(N6CCN(C)CC6)cc5[nH]4)cc3[nH]2)cc1`, for which the growth in [1] was -71.7% (active); in [2] it was -85.5% (active); in assay [3], -84.7% (active); in assay [4], -87.5% (active); in assay [5], -90.7% (active); in [6], -65.5% (active). The growth in [7] was -80.7% (active); in assay [8], -90.6% (active); in assay [9] it was -96.5% (active); in assay [10], -100% (active); in [11], 24.9%; in [12], -87.8% (active). For the same molecule, the growth was -84.2% (active) in [13]; -86.2% (active) in [14]; -83.9% (active) in assay [15]; -81.9% (active) in assay [16]; -97.9% (active) in assay [17]; -64.8% (active) in [18]. In [19], the growth was -85.1% (active).

Consider `CC(=Nc1ccc(N(C)C)cc1)c1ccccc1`, for which the growth in assay [1] is 66.4%; in assay [2] it was 59.3%; in assay [3] it was 66.5%; in assay [4], 54.2%; in assay [5], 34.2%; in assay [6], 64.7%. The growth in [7] is 45.2%; in assay [8] it was 74.5%; in [10], 46.9%; in [11], 22.5%; in assay [12], 85.5%; in [13], 66.5%. Also, the growth is 72.8% in [14]; 82.3% in assay [15]; 44.4% in assay [16]; 56.7% in assay [17]; 59.4% in [18]; 66.1% in [19].

Regarding `O[C@H]1[C@H]2c3cc4c(cc3CN3CCC(=C[C@@H]1O)[C@H]23)OCO4`, the growth was 15.3% in assay [1]; 15.3% in [2]; 18.5% in assay [3]; 26.5% in [4]; 18.4% in assay [5]; 25% in [6]. For the same molecule, the growth is 19.1% in assay [7]; 31.9% in assay [8]; 9.67% (active) in assay [9]; 9.62% (active) in assay [10]; 21.4% in [11]; 41.9% in assay [12]. Besides, the growth in assay [13] is 39.6%; in assay [14] it was 19%; in assay [15] it was 24.4%; in assay [16], 34%; in assay [17] it was 14%; in assay [18], 45.7%. The growth in [19] was 15.9%.

Take `O=C1c2ccccc2C(=O)c2sc(Nc3ccc(Cl)cc3)nc21`: the growth was -53.2% (active) in [1]; 1.07% (active) in assay [2]; 78% in assay [3]; 55.4% in assay [4]; 87.7% in assay [5]; 15.9% in [6]. Also, the growth in assay [7] is 71.8%; in [8], 60.9%; in assay [9] it was 82.9%; in [10], -78.3% (active); in [11] it was 4.83% (active); in assay [12] it was -79.6% (active). The growth in [13] is 6.43% (active); in assay [14], 17%; in assay [15], 42%; in [16], 98.4%; in [17], 2.24% (active); in assay [18], -16% (active). Besides, the growth in assay [19] is -2.34% (active).

For the molecule `O=C(O)C1C2CC3C(OC(=O)C31)C2Br` (configuration not stated), the growth in assay [1] is 103% and 95.4%; in assay [2] it was 88.3% and 90.7%; in [3], 101% and 106%; in assay [4] it was 92.8% and 99.4%; in [5], 98.3% and 100%; in assay [20], 91% and 94.2%. In addition, the growth in [6] is 72.9% and 95.6%; in assay [7] it was 79.6% and 101%; in [8], 105% and 99%; in assay [10] it was 122% and 107%; in [11], 113% and 110%; in [12], 101% and 93.5%. For the same molecule, the growth in assay [13] was 103% and 115%; in assay [14] it was 98.2% and 93.5%; in assay [15] it was 109% and 106%; in assay [16], 96.9% and 101%; in [17], 99.5%; in [18], 82.7% and 95%. In addition, in assay [19], the growth is 96.7% and 98.3%.

With `COc1ccc(N=N/N=c2\sc3cc(OC)ccc3n2C)cc1`, the growth was 79.6% in [1]; 81.8% in assay [2]; 86.4% in [4]; 94.9% in [5]; 71.2% in [20]; 73.8% in assay [6]. Besides, the growth is 69.8% in [7]; 105% in [8]; 92.2% in [9]; 91.8% in assay [10]; 80.8% in assay [11]; 109% in [12]. The growth in assay [13] is 90.5%; in [14], 105%; in assay [15], 97.6%; in assay [16], 83.3%; in assay [17], 99.4%; in [18], 80%. In addition, the growth in assay [19] was 110%.

The record behind these values is PubChem BioAssay (NCI).
